Results from PubChem BioAssay.
Values joined by “and” are separate entries in the source; they are usually repeats but may differ in a detail not shown here. Equal values may be shown once.

What follows are compounds tested against Voltage-gated potassium channel subunit beta-2 (Rattus norvegicus) (UniProt P62483) (assay: inhibitors of rat Kvbeta2 reductase activity – biochemical, NADPH fluorescence, primary screen (AID 622;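 note: slope of raw intensity against log time taken from 70 to 1610 s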)). Conditions: recombinant KvBeta, 4-cyanobenzaldehyde reduction, at 10 µM, hits give high values;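 active = fluorescence slope higher than the sample average by over 3 SD (cut at about -0.22 in these data, passing the limit was not always enough); inactive = the rest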.
Chain of Voltage-gated potassium channel subunit beta-2 (Rattus norvegicus) (P62483 whole entry, looked up): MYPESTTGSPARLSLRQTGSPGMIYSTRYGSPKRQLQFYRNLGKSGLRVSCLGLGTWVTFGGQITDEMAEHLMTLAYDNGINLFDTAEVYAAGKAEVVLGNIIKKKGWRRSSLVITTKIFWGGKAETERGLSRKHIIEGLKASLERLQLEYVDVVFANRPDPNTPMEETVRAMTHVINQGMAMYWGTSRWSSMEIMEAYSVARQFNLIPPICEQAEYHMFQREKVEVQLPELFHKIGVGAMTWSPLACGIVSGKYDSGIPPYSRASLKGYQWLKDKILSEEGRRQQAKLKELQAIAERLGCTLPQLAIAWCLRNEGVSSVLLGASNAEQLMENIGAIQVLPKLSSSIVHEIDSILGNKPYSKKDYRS

Fluorescence slope, inactive:
COc1cc(C2C(C#N)=C(N)Oc3cc(N)ccc32)cc(OC)c1OC (stereo unspecified) -0.434, CN(C)CCCC1(c2ccc(F)cc2)OCc2cc(C#N)ccc21 (stereo unspecified) -0.453, CCCc1cc(=O)[nH]c(=S)[nH]1 -0.468, CN(C)CCOC(C)(c1ccccc1)c1ccccn1 (stereo unspecified) -0.52, CCCCNC(=O)NS(=O)(=O)c1ccc(C)cc1 -0.454, CC(=O)[C@@]1(O)CC[C@H]2[C@@H]3C[C@H](C)C4=CC(=O)C=C[C@]4(C)[C@@]3(F)[C@@H](O)C[C@@]21C -0.416, O=C1NC(=O)C(c2ccccc2)(c2ccccc2)N1 -0.471, CC(C)(C)NC[C@H](O)COc1nsnc1N1CCOCC1 -0.502, O=C(O)CCC(=O)Nc1ccc(S(=O)(=O)Nc2nccs2)cc1 -0.504, Cc1cc(C(C)(C)C)cc(C)c1CC1=NCCN1 -0.464, CN(C)CCCN1c2ccccc2Sc2ccccc21 -0.511, Nc1ccc(C(=O)O)c(O)c1 -0.483 and -0.504, CC(=O)[C@H]1CC[C@H]2[C@@H]3CCC4=CC(=O)CC[C@]4(C)[C@H]3CC[C@]12C -0.446, O=c1n(CCCN2CCN(c3cccc(Cl)c3)CC2)nc2ccccn12 -0.359, Cn1c(=O)c2c(ncn2CC(O)CO)n(C)c1=O (stereo unspecified) -0.438, CC1(C)S[C@@H]2[C@H](NC(=O)Cc3ccccc3)C(=O)N2[C@H]1C(=O)O -0.496
